# RE007 growth inh = qHTS Assay for Inhibitors of the HIV-1 protein Vpr | S. pombe RE007 Vpr strain, BacTiter-Glo ATP luminescence, 24 h | Potency, µM (highest dose often 92.2 µM), for the others: top-dose activity change, negative = less growth, actives largely listed as inhibitors | 0.21% of 360,000 active | AID 651644, 2012; active = well fitted falling curve with a large enough effect; inconclusive = small, poorly fitted or top-dose-only effect; inactive = no such curve, though single readings can be large or run the other way; note: potency is the fitted concentration of half-maximal effect; % is set by controls: 0 for no effect and ±100 for the full control effect; nearly all actives have a fitted effect of over 50% in size
#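 Fission yeast strain RE007, carrying one chromosomally integrated HIV-1 vpr copy, was seeded at OD 0.01 in PMG+AL medium with 23 nL pinned compound. After 24 h at 30 °C and 99% humidity, viability was read by BacTiter-Glo luminescence.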
# Shiga toxin inh = A qHTS for Small Molecule Inhibitors of Shiga Toxin; Vero cells, Shiga toxin protein synthesis inhibition reporter; inhibition, % at 38.7 µM; 9.2% of 290,000 active; in the data active = inhibition mostly above about 28%, no sharp cut-off; inactive = mostly below about 43%; note: 0% is about no effect
# Giardia FBPA inh = qHTS Assay for Inhibitors of Fructose-1,6-bisphosphate Aldolase from Giardia Lamblia; A8B2U2; purified Giardia FBPA; Potency, µM (series often up to 59.6 µM), inactives show at the top dose activity, negative = inhibition, hits mostly inhibitors; 0.71% of 290,000 active; note: potency is the fitted concentration of half-maximal effect; % is set by controls: 0 for no effect and ±100 for the full control effect; nearly all actives have a fitted effect of over 55% in size
# Target sequence (A8B2U2 whole entry, looked up): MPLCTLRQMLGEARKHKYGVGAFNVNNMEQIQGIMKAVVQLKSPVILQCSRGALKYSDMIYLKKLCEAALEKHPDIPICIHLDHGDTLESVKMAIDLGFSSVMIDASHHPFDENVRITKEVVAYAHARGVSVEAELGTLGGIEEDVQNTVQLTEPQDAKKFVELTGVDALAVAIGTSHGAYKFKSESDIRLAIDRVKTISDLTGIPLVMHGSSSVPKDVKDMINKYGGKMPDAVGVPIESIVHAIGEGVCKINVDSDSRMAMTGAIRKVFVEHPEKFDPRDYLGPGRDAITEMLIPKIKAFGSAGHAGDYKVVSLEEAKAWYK
#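 40 nM FBPA preincubated 10 min at RT with compound (up to 57.5 uM final), then substrate plus GAPDH/TPI/NAD/arsenate coupling and diaphorase/resazurin added. Fluorescence read after 20 min at RT, 525/598 nm.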
# LmPK inhibitor = qHTS Assay for Inhibitors of Leishmania Mexicana Pyruvate Kinase (LmPK); Q27686; purified LmPK, Kinase-Glo ATP luminescence, 1 h; Potency, µM (series often up to 57.5 µM), for inactives: at the highest dose activity change, negative = inhibition, most hits filed as inhibitors; 0.37% of 290,000 active; AID 1721, 2009; note: potency is the fitted concentration of half-maximal effect; % is set by controls: 0 for no effect and ±100 for the full control effect
#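 Purified LmPK (0.1 nM) with 0.5 mM PEP and 0.1 mM ADP in imidazole buffer pH 7.2 with MgCl2/KCl, 1 h at room temperature. ATP formed was read by luciferase luminescence and normalized to no-enzyme and uninhibited controls.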
# Tb PYK inh = qHTS of Trypanosoma Brucei Inhibitors. TbPYK enzyme, Kinase-Glo Plus ATP luminescence, 45 min. AID 624173, 2012. pyruvate kinase (Trypanosoma brucei), Q57TT1. Potency, µM (highest dose often 76.8 µM), inactives show top-dose activity, negative = inhibition, hits mostly inhibitors. 0.12% of 410,000 active; note: potency is the fitted concentration of half-maximal effect; % is set by controls: 0 for no effect and ±100 for the full control effect; nearly all actives have a fitted effect of over 50% in size
#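 Readout: single end-point luminescence (Kinase-Glo Plus, 10 min). Reaction conditions were TbPYK/substrate plus 130 uM ADP, 45 min at RT, pH 7.2 TEA buffer. No-enzyme wells served as controls, and data were normalized before concentration-response fitting.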
# CHX counter = Cycloheximide Counterscreen for Small Molecule Inhibitors of Shiga Toxin. AID 2314, 2010. cell reporter, cycloheximide protein synthesis inhibition counterscreen. 12% of 300,000 active. max response, %; in the data active = max response mostly above about 13%, no sharp cut-off; inactive = mostly below about 14%; note: read at 38.3 µM for the half of the compounds with a filed dose; 0% is about no effect
# * marks the source's active call; other numbers are inactive results; ? = inconclusive; nt = not tested or not shown; + = active, no number; [ ] = remark or other dose. This excerpt belongs to a sample that is enriched for hits. Unless noted, calls come from the whole dose curve; as a rule, active = well fitted curve in the direction sought with a large enough effect; inconclusive = small, poorly fitted or top-dose-only effect, or another doubt; inactive = no such curve, though single readings can be large; an effect the other way counts as inactive or inconclusive.
SMILES,RE007 growth inh,Shiga toxin inh,Giardia FBPA inh,LmPK inhibitor,Tb PYK inh,CHX counter
COc1ccccc1OCCCn1cc(C(=O)c2ccco2)c2ccccc21,-18%,143*,15%,10%,-6%,35*
COc1cccc(C(=O)NC(=S)Nc2ccc(N3CCCC3)cc2)c1,-13%,-2,2%,4%,-14%,13
CC(=O)c1ccc(N2CCN(C(=O)c3cccc(Oc4ccccc4)c3)CC2)cc1,5%,35,4%,0%,4%,35*
Cc1cc(C(=O)COc2cccc(-n3cnnn3)c2)c(C)n1-c1ccccc1,-4%,32,-18%,4%,1%,16*
Cc1ccccc1C(=O)Nc1c(C)nc(Nc2ccccc2)nc1Nc1ccccc1,nt,nt,nt,nt,-1%,nt
Clc1ccc(Cl)c(-c2nc(-c3ccncc3)no2)c1,-11%,nt,2%,10%,-4%,-2
CCOc1ccc(-c2cc(CCCC(=O)NCc3cccnc3)no2)cc1,-15%,65*,19%,1%,2%,51*
CCOC(=O)C1CCCN(C(=O)CN2C(=O)/C(=C/c3ccc(OC)cc3)Oc3ccccc32)C1 (stereo not drawn),6%,29*,-6%,0%,0%,9
CCCC(=O)Nc1sc(C)c(C)c1C#N,-11%,25,-4%,-1%,8%,-5
COCCNC(=O)c1cccc2c(-c3ccnn3C)coc12,-22%[18.4 µM],nt,nt,nt,-5%,nt
COc1cc2sc(C)nc2c2ccccc12,-9%,-2,?,0%,-2%,1
CN(C)CCCN(C(=O)CCS(=O)(=O)c1ccccc1)c1nc2cc3c(cc2s1)OCO3,5%,17,nt,0%,3%,9.9*
CC1CC(C)CN(S(=O)(=O)c2ccc(C(=O)N(C)Cc3ccccc3)cc2)C1 (stereo not drawn),0%,nt,nt,nt,-2%,nt
Cc1noc(C)c1-c1nc(CS(=O)(=O)c2ccc(Cl)cc2)no1,10%,-6,8%,2%,-6%,-1
O=c1oc2ccc3ccccc3c2cc1-c1nnc(-c2ccccc2)o1,3%,19,1%,0%,0%,42*
O=C(CCc1nnc(CCCc2ccccc2)o1)NCCc1ccccc1,6%,43*,0%,-2%,2%,22*
C/C(=N\NC(=O)c1ccc(N(C)C)cc1)c1ccc(C)cc1C,8%,24*,3%,-3%,2%,21
Cc1ccc(Cl)cc1-n1ncc2c(N3CCN(Cc4ccccc4)CC3)ncnc21,nt,nt,nt,nt,1%,nt
COc1ccccc1NC(=O)c1cccc(NC(=O)c2ccco2)c1,1%,-1,-1%,3%,-1%,-1
CCOC(=O)CN1C(=O)c2ccccc2C1=O,15%,-8,7%,-11%,-6%,-5
O=C(c1ccco1)N1CCC2(CCCN(Cc3ccncc3)C2)CC1,nt,nt,-2%,nt,3%,nt
CCc1ccccc1Nc1nc2ccccc2[nH]1,-9%,nt,nt,nt,3%,nt
CC(=O)c1cccc(NC(=O)CSCc2ccccc2)c1,-7%,71*,3%,3%,-2%,39*
CN1CCN(/N=C/c2ccc(N(c3ccccc3)c3ccccc3)cc2)CC1,4%,-6,4%,2%,-3%,1
O=c1oc2ccccc2n1CSc1nc2ccccc2s1,?,96*,-16%,0%,-4%,41*
SMILES,RE007 growth inh,Shiga toxin inh,Giardia FBPA inh,LmPK inhibitor,Tb PYK inh,CHX counter
Cc1nc(-c2cc(-c3ccc(Cl)cc3)no2)cs1,1%,83*,5%,-7%,-6%,52*
COc1ccc(NC(=O)c2ccc(C)cc2)c[n+]1[O-],-11%,32,11%,3%,5%,12*
Cc1ccc2oc(/N=C(\N)NC(=O)C(C)(C)C)nc2c1,15%,32,4%,-3%,-2%,27*
CCc1ccc(N2C(=O)CN(Cc3ccccc3)C2=S)cc1,11%,25,-4%,-1%,3%,9
O=C(O)C1CCCCC1C(=O)N1CC=C(c2ccccc2)CC1 (stereo not drawn),-7%,53*,-1%,-5%,-5%,27*
COc1ccc(-c2nc3ccccc3n3c(-c4cccc(C)c4)c4c(=O)n(C)c(=O)n(C)c4c23)cc1,nt,nt,nt,nt,2%,nt
CC(=O)CC1OC(=O)C(Br)=C1NCc1ccccc1 (stereo not drawn),?,29,-4%,2%,-24%,22*
c1ccc(C(Cc2nc(-c3ccncc3)no2)c2ccccc2)cc1,11%,-5,-1%,6%,-2%,-2
N#CN1CCC(NS(=O)(=O)c2ccc(C(F)(F)F)cc2)C1 (stereo not drawn),nt,nt,nt,nt,3%,nt
O=C(CCn1c(=O)c2cccn2c2cccnc21)N1CCN(c2ccccc2)CC1,nt,nt,nt,nt,-5%,nt
CNS(=O)(=O)c1cccc(C(=O)OCC(=O)c2cc(C)n(-c3ccc4c(c3)OCO4)c2C)c1,1%,28,-20%,7%,-7%,36*
Cc1ccc(-c2nnc(-c3ccccc3)o2)cc1Br,2%,nt,nt,nt,4%,nt
c1ccc(Cc2nn3c(C4COc5ccccc5O4)nnc3s2)cc1 (stereo not drawn),10%,72*,8%,1%,?,33*
Cc1cc(C)cc(NC(=O)C2CCC(CNS(=O)(=O)c3ccc4c(c3)C(C)(C)C(=O)N4C)CC2)c1 (stereo not drawn),nt,nt,nt,nt,1%,nt
N#Cc1ccc(-c2csc(NC3=NCCCCC3)n2)cc1,-12%,73*,0%,2%,1%,20*
COc1cccc(/C=C2/SC(=S)N(CCCC(=O)Nc3ccc(O)cc3)C2=O)c1,0%,44*,nt,0%,1%,27*
CC(C)N1CCc2c(sc(NC(=O)CCc3ccccc3)c2C(N)=O)C1,-2%,4,-26%,0%,-2%,5
O=[N+]([O-])c1ncccc1OCc1ccc(Cl)c(Cl)c1,?,58*,11%,-2%,-3%,38*
COc1ccc(OC)c(NC(=O)CC2C(=O)NCCN2C(=O)C(F)(F)F)c1 (stereo not drawn),nt,nt,nt,nt,-2%,nt
COCc1cc(=O)[nH]c(Nc2nc(C)c3ccccc3n2)n1,5%,-19,-8%,0%,1%,-2
Cc1cccc2nc(COc3ccc(-c4ccccc4)cc3)cn12,nt,85*,0%,25µM*,nt,43*
COC(=O)c1ccc(NC(=O)C(OC)c2ccccc2)cc1 (stereo not drawn),-2%,22,-1%,-1%,-2%,17*
